Screening results: PubChem BioAssay, National Center for Advancing Translational Sciences (NCATS)
This is a sample that favours compounds with a hit; in the whole collection about 3.3% have one here.
Sm TGR block = qHTS Assay for the Inhibitors of Schistosoma Mansoni Peroxiredoxins | purified TGR, DTNB reduction, TNB absorbance 405 nm | Potency, µM (doses to about 114 µM), for the others: top-dose activity change, negative = inhibition, usual class: inhibitors | 360,000 tested, 3% active | AID 485364, 2010; note: nearly all actives have a fitted effect of over 60% in size
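Kinetic colorimetric format: TGR-catalysed, NADPH-driven DTNB reduction monitored via TNB absorbance. Enzyme dispensed at 20 nM; compound exposure 15 min at room temperature before reaction start.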
AmpC detergent = qHTS Inhibitors of AmpC Beta-Lactamase (assay with detergent). AmpC hydrolysis of nitrocefin, absorbance 480 nm, 0.01% Triton. AID 485294, 2010. Potency, µM (series often up to 114 µM), inactives show at the highest dose activity change, negative = inhibition, hits mostly inhibitors. 370,000 tested, 0.041% active. P00811;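 note: 0% = no-compound wells and -100% = no-enzyme wells; nearly all actives have a fitted effect of over 25% in size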
Target sequence (P00811 whole entry, looked up): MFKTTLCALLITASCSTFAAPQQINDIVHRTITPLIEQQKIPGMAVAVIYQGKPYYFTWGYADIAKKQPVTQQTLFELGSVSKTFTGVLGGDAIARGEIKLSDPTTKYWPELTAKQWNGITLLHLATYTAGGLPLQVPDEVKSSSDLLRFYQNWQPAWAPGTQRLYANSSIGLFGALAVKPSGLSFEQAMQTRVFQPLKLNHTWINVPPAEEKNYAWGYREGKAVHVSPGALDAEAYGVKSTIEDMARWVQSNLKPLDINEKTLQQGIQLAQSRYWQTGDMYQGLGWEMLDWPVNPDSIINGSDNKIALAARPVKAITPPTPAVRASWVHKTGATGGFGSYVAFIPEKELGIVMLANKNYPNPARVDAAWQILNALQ
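AmpC (5.3 nM in the dispensed reagent) in 20 mM phosphate pH 7.0 with 0.01% (detergent screen) or 0.0001% Triton X-100 was preincubated with compounds for 15 min at room temperature. Nitrocefin was then added from an 800 uM solution, and hydrolysis was followed at 480 nm.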
AmpC no deterg = qHTS Inhibitors of AmpC Beta-Lactamase (assay without detergent). P00811. AmpC nitrocefin hydrolysis, absorbance 480 nm, 0.0001% Triton. Potency, µM (titrated, usually from 57.1 µM), without a hit: top-dose activity change, negative = inhibition, usual class: inhibitors. 330,000 tested, 0.52% active. AID 485341, 2010;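 note: plate controls were no compound for no effect and no enzyme for full effect; nearly all actives have a fitted effect of over 20% in size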
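20 mM phosphate pH 7.0 + 0.01% (detergent screen) or 0.0001% Triton X-100; 5.3 nM AmpC reagent; cpd preinc 15 min RT; nitrocefin (800 uM stock) to start; A480 q20 s × 4 min; Activity was normalised to no-enzyme and no-compound control wells.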
The depositor's hits bear a star. Calls come from the whole dose curve; as a rule, active = well fitted curve in the direction sought with a large enough effect; inconclusive = small, poorly fitted or top-dose-only effect, or another doubt; inactive = no such curve, though single readings can be large; an effect the other way counts as inactive or inconclusive. Unless noted, % is set by controls: 0 for no effect and ±100 for the full control effect; potency is the fitted concentration of half-maximal effect.

Results for CCOC(=O)CSc1nnc(CSc2nc(C)cc(C)n2)n1Cc1ccco1 ?
Sm TGR block: 45µM*; AmpC detergent: -8%; AmpC no deterg: -2%

What do the screens show for `CCOC(=O)N1CCN(C(=O)CSCC(=O)N=c2sc3ccccc3n2C)CC1`?
Sm TGR block: 16µM*; AmpC detergent: 5%

What do the screens show for `O=C(c1ccco1)N(Cc1cc2ccccc2[nH]c1=O)CC1CCCO1` (configuration not stated)?
Sm TGR block: -7%; AmpC detergent: inconclusive; AmpC no deterg: -9%

How did O=C(CCNC(=O)c1ccc(Br)cc1)NC1CCCCCC1 do in these assays?
Sm TGR block: 1%; AmpC detergent: inconclusive; AmpC no deterg: 3%

Results for CC1Cc2ccccc2N1Cc1cc(=O)c(OCC(=O)Nc2ccccc2)co1 (configuration not stated) ?
Sm TGR block: 9%; AmpC detergent: -13%; AmpC no deterg: 35µM*

What do the screens show for `C=CCc1cc(/C=C2/NC(=O)N(CC)C2=O)cc(OCC)c1OCc1ccc(C(=O)O)cc1`?
Sm TGR block: -10%; AmpC detergent: -4%; AmpC no deterg: -23%

Results for CCOC(=O)C1CCN(C(c2cccs2)c2sc3nc(C)nn3c2O)CC1 (configuration not stated) ?
Sm TGR block: -7%; AmpC detergent: inconclusive; AmpC no deterg: 22%

How did C=CCNc1oc(-c2cccs2)nc1S(=O)(=O)c1ccccc1 do in these assays?
Sm TGR block: 0%; AmpC detergent: -7%; AmpC no deterg: 10%

Results for O=C(CCSCc1ccccc1F)N1CCN(c2ccc(F)cc2)CC1 ?
Sm TGR block: 13%; AmpC detergent: 5%

How did O=C(CCCc1ccccc1)Nc1nncs1 do in these assays?
Sm TGR block: 0%; AmpC detergent: -2%; AmpC no deterg: -13%

How did Cc1c(OCC(=O)NCCN2CCOCC2)ccc2c1oc(=O)c1ccccc12 do in these assays?
Sm TGR block: -10%; AmpC detergent: -5%; AmpC no deterg: 152%

What do the screens show for `COc1ccccc1NC(=O)CCCc1nnc2n(C)c(=O)c3sccc3n12`?
Sm TGR block: 7%; AmpC detergent: -10%; AmpC no deterg: -9%

Results for CCCCn1c(N)c(N(CCC(C)C)C(=O)c2cc(-c3ccco3)nc3ccccc23)c(=O)[nH]c1=O ?
Sm TGR block: -14%; AmpC detergent: -5%; AmpC no deterg: -36%

Results for COc1cccc(CNC(=O)C2CCC(CNS(=O)(=O)c3ccc(Br)s3)CC2)c1 (configuration not stated) ?
Sm TGR block: -1%; AmpC detergent: 11%

Results for Cc1nnc(SCc2nnc(-c3ccc(Cl)cc3)o2)n1-c1ccccc1 ?
Sm TGR block: 8%; AmpC detergent: -2%; AmpC no deterg: 27%

What do the screens show for `Cc1ccc(/C=C2\SC(N3CCN(C(c4ccccc4)c4ccccc4)CC3)=NC2=O)o1`?
Sm TGR block: 35µM*; AmpC detergent: -5%; AmpC no deterg: -11%

Results for COc1ccc(N(Cc2cc(=O)[nH]c3ccccc23)C(=O)c2ccco2)cc1 ?
Sm TGR block: 32µM*; AmpC detergent: inconclusive; AmpC no deterg: -3%

What do the screens show for `CC(=O)N(C(C)=O)n1c(C)nc2sc3c(c2c1=O)CCCC3`?
AmpC detergent: 6%; AmpC no deterg: 3%

Results for O=C(CC(c1ccc(F)cc1)c1ccco1)N1CCOCC1 (configuration not stated) ?
Sm TGR block: -12%; AmpC detergent: inconclusive; AmpC no deterg: -3%

How did CCOC(=O)Nc1sc2c(c1C(N)=O)CCC(C)C2 (configuration not stated) do in these assays?
Sm TGR block: -6%; AmpC detergent: -1%; AmpC no deterg: -19%

What do the screens show for `COc1ccc(NC(=O)C2CCCN(S(C)(=O)=O)C2)cc1Cl` (configuration not stated)?
Sm TGR block: 7%; AmpC detergent: inconclusive; AmpC no deterg: -1%

How did COc1cc([C@H]2Oc3cc([C@H]4Oc5cc(O)cc(O)c5C(=O)[C@@H]4O)ccc3O[C@@H]2CO)ccc1O do in these assays?
Sm TGR block: -17%; AmpC detergent: -10%; AmpC no deterg: -52%

How did Cc1ccccc1N1C(=O)CC(N(O)c2ccccc2)C1=O (configuration not stated) do in these assays?
Sm TGR block: 40µM*; AmpC detergent: inconclusive; AmpC no deterg: -12%

How did C/C(=N/NS(=O)(=O)c1ccc(Br)cc1)c1c[nH]c2ccccc12 do in these assays?
Sm TGR block: 40µM*; AmpC detergent: -3%; AmpC no deterg: -50%

What do the screens show for `Fc1ccc(Nc2ncnc3sc4c(c23)CCC4)cc1`?
Sm TGR block: 3%; AmpC detergent: 0%; AmpC no deterg: 0.32µM*

How did COc1ccc(NC(=S)N2CCC(NC(=O)c3ccc(OC)cc3)CC2)cc1 do in these assays?
Sm TGR block: 1%; AmpC detergent: inconclusive; AmpC no deterg: -4%

Results for Brc1ccc(Cn2c(-c3ccc(Br)o3)nc3ccccc32)o1 ?
Sm TGR block: 22µM*; AmpC detergent: inconclusive; AmpC no deterg: 4%

What do the screens show for `CCOC(=O)/C=C/C(=O)OCC(=O)Nc1ccc(OC)c(Cl)c1`?
Sm TGR block: 18µM*; AmpC detergent: inconclusive; AmpC no deterg: -6%

What do the screens show for `CCOc1ccc(OCC(=O)OCC(=O)N2CCN(C(=O)c3ccco3)CC2)cc1`?
Sm TGR block: -8%; AmpC detergent: inconclusive; AmpC no deterg: 23%

What do the screens show for `COc1cccc(N2C(=O)CC(N3CCC(C(N)=O)(N4CCCCC4)CC3)C2=O)c1` (configuration not stated)?
Sm TGR block: 18µM*; AmpC detergent: 3%; AmpC no deterg: -28%

What do the screens show for `CCc1[nH]nc2c1C(Cc1ccccc1)C(C#N)=C(N)O2` (configuration not stated)?
Sm TGR block: inconclusive; AmpC detergent: -3%; AmpC no deterg: -20%

How did O=C(CN(c1cccc(C(F)(F)F)c1)S(=O)(=O)c1ccccc1)Nc1cccc(Cl)c1 do in these assays?
Sm TGR block: 14%; AmpC detergent: 17%

Results for CC(=O)N1CCN(C(=O)CNC(=O)c2cccs2)CC1 ?
Sm TGR block: -3%; AmpC detergent: 4%; AmpC no deterg: -9%

Results for CCOc1ccccc1C(=O)NCC(=O)Nc1ccc(-c2ccccc2)cc1 ?
Sm TGR block: -11%; AmpC detergent: -9%; AmpC no deterg: -19%

How did CCCOC(=O)c1ccc(NC(=O)c2ccccc2OC)cc1 do in these assays?
Sm TGR block: 6%; AmpC detergent: inconclusive; AmpC no deterg: -6%

Results for COc1ccc(NC(=O)Cn2ncc(Cl)c(Cl)c2=O)cc1S(=O)(=O)N1CCOCC1 ?
Sm TGR block: 10µM*; AmpC detergent: -15%; AmpC no deterg: -10%

What do the screens show for `Cc1[nH]c2c(C)cccc2c1CC(=O)O`?
Sm TGR block: -33%; AmpC detergent: -2%; AmpC no deterg: 13%

Results for O=C(Nc1ccccc1)c1nnsc1S(=O)c1ccc(Cl)cc1 (configuration not stated) ?
Sm TGR block: 0.1µM*; AmpC detergent: inconclusive; AmpC no deterg: 14µM*

Results for Cc1cccc(N(CC(=O)N2CCCCCC2)S(C)(=O)=O)c1 ?
Sm TGR block: 44%; AmpC detergent: -7%; AmpC no deterg: -4%

How did O=C(CCS(=O)(=O)c1ccc(Br)s1)Nc1c(F)cccc1F do in these assays?
Sm TGR block: inconclusive; AmpC detergent: -1%
